# Assay results from PubChem BioAssay.
# “And” between values parts separate entries of the source, which are not always exact repeats. Equal entries are not always repeated. Inconclusive results are not listed. For part of these data: Measured potencies and affinities stand elsewhere. The source made the active and inactive calls. Unless noted, the rule behind the calls is not given here.
# Assays:
# [1] = yeast 75Q aggregation reduction – 75Q-TubU reporter (AID 1593); settings: Yeast 75Q polyglutamine aggregation reporter
# [2] = restoration of touch response, mutant HTT neurons – whole organism, C. elegans mechanosensory neurons, N-terminal huntingtin (AID 1599); settings: C. elegans polyQ-huntingtin mechanosensory neurons, stronger effect = higher value
# [3] = blockers of cytochrome c efflux from mitochondria – biochemical, purified mitochondria (AID 1603); settings: stronger effect = lower value;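 note: mouse liver mitochondria challenged with calcium chloride; signal normalized to the plate average as 100%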
# [4] = polyglutamine aggregate formation blockers (AID 1604); settings: polyglutamine-induced protein aggregation inhibition assay; stronger effect = higher value; tested at 2.5 µM
# [5] = glutamate transport activators, MN-1 cells, MN-1 cell line (AID 1612); settings: MN-1 motor neuron cells, stronger effect = higher value;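 note: tested at 1 µM final; 0% = mean of DMSO vehicle wells on each plate; positive means more glutamate uptake than control and negative means less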
# [6] = GFP-Q80 aggregate reduction, neuronal-like cells, cell-based, NGF-treated PC12, GFPQ80 (AID 1614); settings: PC12 NGF-treated GFP-polyQ80 inclusion reduction;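 note: lower means fewer inclusions and 0 means no inclusions at all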
# [7] = 75Q-TubH aggregate inhibition, S. cerevisiae, yeast (AID 1616); settings: S. cerevisiae 75Q-TubH polyglutamine aggregation suppression; stronger effect = higher value
# [8] = P. berghei load reduction in hepatocytes – cell-based, HepG2, luciferase luminescence, HepG2 viability, primary screen (AID 624349; in the data active = parasite load remaining mostly below about 12%, no sharp cut-off; inactive = mostly above about 10%;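 note: 100% = mean of DMSO negative control wells on the same plate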); settings: P. berghei liver stage in HepG2, luciferase luminescence, concentration not given here; parasite load remaining: stronger effect = lower value; viability: measured here: HepG2 viability without parasites
# [9] = EMT-state selective cytotoxicity in co-culture – imaging, PC-3E GFP, TEM4-18 mCherry, primary screen (AID 1345086;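 active = compounds killing one labelled cell type while sparing the other, by normalised counts and ratio limits, not self-fluorescent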;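 for all read-outs here: cells exposed to compound for 72 h before imaging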;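 for red/green cell ratio (normalised): normalised mesenchymal count divided by normalised epithelial count so high means epithelial killing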); settings: PC-3E GFP / TEM4-18 mCherry co-culture, imaging cell counts, at 1 µM; for red/green cell ratio (normalised): actives lie on both sides
# [10] = viability loss with induced miR-34 in A549 – imaging, A549 dox-inducible miR-34, nuclei and caspase counts, primary screen (AID 1347080;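 active = compounds whose cell count with miR-34 switched on is under 0.7 times the count with it off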); settings: A549 miR-34 inducible, Hoechst nuclei count, 48 h
# [11] = compounds altering circadian rhythm period length – cell-based, LOPAC library, luminescence reporter (AID 2774); settings: circadian reporter cells, at 7 µM, actives lie on both sides;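 note: values are relative to mean of DMSO wells on each plate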
# [12] = system: Hepatitis C virus NS3 helicase; test: blockers of NS3h binding to ssDNA – biochemical, fluorescence polarization, LOPAC1280 library, primary screen (AID 687035; in the data active = inhibition above about 37%); settings: Purified HCV NS3 helicase, Cy5-dT15 ssDNA binding fluorescence polarization; stronger effect = higher value; concentration not given here
# [13] = compounds altering Cy5-DNA-NS3h complex signal – biochemical, LOPAC1280, artefact control for HCV NS3 helicase inhibitor project (AID 687037); settings: Cy5-DNA-NS3h complex fluorescence interference counterscreen
# [14] = system: Aerobactin synthetase IucA (Klebsiella pneumoniae); test: inhibition of K. pneumoniae IucA enzyme – biochemical, Tocris library, absorbance (AID 1345561); settings: purified IucA enzyme assay, absorbance (OD) read-out; stronger effect = lower value;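 tested at 8 µM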;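 note: 100% = enzyme without compound and 0% = no enzyme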
# [15] = system: Aerobactin synthetase IucA (Klebsiella pneumoniae, hypervirulent); test: biochemical IucA inhibition screen of LOPAC library by absorbance (AID 1346212); settings: IucA enzyme assay, absorbance (OD) readout; stronger effect = lower value;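 tested at 8 µM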;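 note: 100% = no compound wells and 0% = no enzyme wells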
# [16] = blockers of cellular phospholipid synthesis – cell-based, LOPAC library, screen 4, primary screen (AID 1347384); settings: animal cells, phospholipid biosynthesis inhibition screen; at 10 µM
# [17] = galactose survival enhancers in mitochondrial complex I cybrids – cell-based, galactose medium, ATP luminescence, primary screen (AID 1645843;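 active = z-score of at least 1.8 in each of two replicates, scored against plate mean and spread of sample wells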;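 note: positive z means more ATP and so rescue of galactose-driven cybrid death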); settings: complex I mutant cybrid cells, 72 h, stronger effect = higher value
# [18] = viability loss in pontine glioma line – cell-based, SU-DIPG-XVII, MIPE5.0, CellTiter-Glo, qHTS, dose response (AID 1347060; cut-off not given, nearly all actives have AC50 up to about 26 µM); settings: CellTiter-Glo ATP luminescence
# [19] = viability loss in pontine glioma line – cell-based, SU-DIPG-XIII, MIPE4.0, CellTiter-Glo, qHTS, dose response (AID 1347061; cut-off not given, nearly all actives have AC50 up to about 37 µM;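 note: cells exposed to compound for 48 hours before readout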); settings: CellTiter-Glo ATP luminescence
# [20] = viability loss in pontine glioma line – cell-based, JHH-DIPG-1, MIPE4.0, CellTiter-Glo, qHTS, dose response (AID 1347062; cut-off not given, nearly all actives have AC50 up to about 27 µM); settings: JHH-DIPG-1 viability, CellTiter-Glo ATP luminescence
# [21] = viability loss in pontine glioma line – cell-based, SU-DIPG-IV, MIPE4.0, CellTiter-Glo, qHTS, dose response (AID 1347063; cut-off not given, nearly all actives have AC50 up to about 30 µM;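 note: compound exposure lasted 48 hours before the viability readout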); settings: CellTiter-Glo ATP luminescence
# [22] = viability loss in pontine glioma line – cell-based, SU-DIPG-XXV, MIPE5.0, CellTiter-Glo, qHTS, dose response (AID 1347065; cut-off not given, nearly all actives have AC50 up to about 26 µM;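 note: cells exposed to compound for 48 hours before ATP readout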); settings: CellTiter-Glo ATP luminescence
# [23] = growth inhibition of DIPG cells – cell-based, MIPE4.0 library, CellTiter-Glo luminescence, qHTS (AID 1347066; cut-off not given, nearly all actives have AC50 up to about 30 µM;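 note: cells exposed to compound for 48 hours before readout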); settings: SU-DIPG-VI viability, CellTiter-Glo ATP luminescence
# [24] = JHH-DIPG-1 glioma cell viability, MIPE5.0 library, CellTiter-Glo luminescence, qHTS (AID 1347067; cut-off not given, nearly all actives have AC50 up to about 26 µM;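 note: cells exposed to compound for 48 hours before readout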); settings: JHH-DIPG-1 glioma viability, CellTiter-Glo ATP luminescence
# [25] = compounds altering viability of human ES cells (AID 493140); settings: human embryonic stem cell survival screen; stronger effect = higher value;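 note: cells exposed to compounds for four days before counting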
# [26] = target: NAD(+) hydrolase SARM1 (Homo sapiens) (UniProt Q6SZW1); test: blocking NAD cleavage by SARM1 SAM-TIR – cell lysate, NAD-Glo luminescence (AID 1508614;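 active = compound whose remaining NAD level is above about 45 nM, limit read from the data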;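 note: higher remaining NAD means stronger inhibition of SARM1 NADase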); settings: SAM-TIR HEK293T lysate NADase, at 1 µM, stronger effect = higher value
# [27] = chitosan synthesis blockers in C. neoformans – flow cytometry, Cibacron Brilliant Red staining (AID 1347148); settings: Cryptococcus neoformans chitosan, stronger effect = lower value; at 10 µM unless noted;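 note: compound exposure lasted three days at 37 degrees C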
# [28] = measured here: epithelial PC-3E GFP cell survival
# [29] = measured here: mesenchymal TEM4-18 mCherry cell survival
# [30] = measured here: relative caspase fold change +Dox/-Dox
# [31] = measured here: total cells with miR-34 induction, stronger effect = lower value
# [32] = measured here: total cells without miR-34 induction
# [33] = stronger effect = lower value, cell number ratio, induced over uninduced
# NAD(+) hydrolase SARM1 (Homo sapiens), sequence (Q6SZW1 whole entry, looked up): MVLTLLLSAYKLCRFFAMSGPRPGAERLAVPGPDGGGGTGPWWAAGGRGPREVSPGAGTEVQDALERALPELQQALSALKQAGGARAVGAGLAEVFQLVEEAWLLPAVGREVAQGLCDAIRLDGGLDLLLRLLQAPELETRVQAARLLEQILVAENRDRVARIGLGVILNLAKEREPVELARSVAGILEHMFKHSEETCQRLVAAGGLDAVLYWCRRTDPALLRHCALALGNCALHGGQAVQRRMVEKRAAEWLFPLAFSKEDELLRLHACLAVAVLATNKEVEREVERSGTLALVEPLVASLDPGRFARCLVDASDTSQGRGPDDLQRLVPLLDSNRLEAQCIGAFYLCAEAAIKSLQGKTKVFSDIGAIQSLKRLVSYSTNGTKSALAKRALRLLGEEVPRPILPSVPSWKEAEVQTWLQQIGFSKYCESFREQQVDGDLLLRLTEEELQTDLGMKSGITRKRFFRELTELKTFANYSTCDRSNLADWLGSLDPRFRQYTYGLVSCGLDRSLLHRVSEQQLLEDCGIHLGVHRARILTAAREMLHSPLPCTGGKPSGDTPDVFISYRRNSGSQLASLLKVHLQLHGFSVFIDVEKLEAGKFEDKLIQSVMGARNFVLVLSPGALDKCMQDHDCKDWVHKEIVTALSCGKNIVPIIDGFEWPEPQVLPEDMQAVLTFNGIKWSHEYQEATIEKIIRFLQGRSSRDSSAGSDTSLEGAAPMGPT
compound,measurement,setting,value
CO[C@H]1[C@H](O)[C@@H](O[C@H]2CC[C@]3(C=O)C4CC[C@]5(C)[C@@H](C6=CC(=O)OC6)CC[C@]5(O)C4CC[C@@H]3C2)O[C@@H](C)[C@@H]1O (stereo partly drawn),score,[1],1.12
same,rescue above control,[2],-6.49
same,cytochrome c release ratio,[3],1.41
same,inhibition of aggregation,[4],0%
same,glutamate uptake change,[5],3.74%
same,inclusion score,[6],0.5
same,aggregation suppression score,[7],1.22
same,parasite load remaining,[8],56.4% (inactive)
same,viability,[8],41.4%
same,red/green cell ratio (normalised),[9],0.18 (inactive)
same,normalised cell number,[9]; [28],0.18
same,normalised cell number,[9]; [29],0.03
C#C[C@@H]1CC2C3CCC4=C[C@@H](OC(C)=O)CCC4C3CC[C@]2(C)[C@H]1OC(C)=O (stereo partly drawn),parasite load remaining,[8],19.4% (inactive)
same,viability,[8],101%
same,red/green cell ratio (normalised),[9],0.9 (inactive)
same,normalised cell number,[9]; [28],1.25
same,normalised cell number,[9]; [29],1.12
same,fold change,[10]; stronger effect = lower value,0.854 (inactive)
same,fold change,[10]; [30],3.71
same,cell count,[10]; [31],11300
same,cell count,[10]; [32],13200
CCCN(CCC)C1Cc2cc(OC)c(OC)cc2C1,period change,[11],-0.045 h (inactive)
same,inhibition,[12],-2% (inactive)
same,fluorescence ratio (interference),[13],1 (inactive)
same,remaining activity,[14],120% (inactive)
same,remaining activity,[15],106% (inactive)
same,fold change,[10]; stronger effect = lower value,0.979 (inactive) and 0.907 (inactive)
same,fold change,[10]; [30],0.924 and 0.563
same,cell count,[10]; [31],9280 and 9110
same,cell count,[10]; [32],9480 and 10000
same,outcome,[16],inactive
same,z-score,[17],0.43 (inactive) and 0.01 (inactive)
CC(=O)NCCc1c[nH]c2ccccc12,period change,[11],0.04 h (inactive)
same,inhibition,[12],-3% (inactive)
same,fluorescence ratio (interference),[13],0.9 (inactive)
same,remaining activity,[14],90.2% (inactive)
same,remaining activity,[15],105% (inactive)
same,fold change,[10]; stronger effect = lower value,1.01 (inactive) and 0.947 (inactive)
same,fold change,[10]; [30],0.736 and 0.687
same,cell count,[10]; [31],10200 and 9110
same,cell count,[10]; [32],10200 and 9620
same,outcome,[16],inactive
same,z-score,[17],0.505 (inactive) and 0.035 (inactive)
CCCN1CCO[C@@H]2c3cc(O)ccc3OC[C@H]21,period change,[11],-0.065 hour (inactive) and 0.1 hour (inactive)
same,inhibition,[12],-4% (inactive) and -2% (inactive)
same,fluorescence ratio (interference),[13],1 (inactive)
same,remaining activity,[14],109% (inactive)
same,remaining activity,[15],102% (inactive)
same,outcome,[18],inactive
same,outcome,[19],inactive
same,outcome,[20],inactive
same,outcome,[21],inactive
same,outcome,[22],inactive
same,outcome,[23],inactive
same,outcome,[24],inactive
same,fold change,[10]; stronger effect = lower value,0.978 (inactive) and 0.932 (inactive)
same,fold change,[10]; [30],1.67 and 0.977
same,cell count,[10]; [31],9750 and 8460
same,cell count,[10]; [32],9980 and 9070
same,z-score,[17],0.53 (inactive) and -0.06 (inactive)
C=CC[C@]1(O)CCC2C3CCC4=CC(=O)CCC4=C3C=C[C@@]21C (stereo partly drawn),parasite load remaining,[8],26.4% (inactive)
same,viability,[8],98.9%
same,red/green cell ratio (normalised),[9],0.86 (inactive)
same,normalised cell number,[9]; [28],0.92
same,normalised cell number,[9]; [29],0.79
same,fold change,[10]; stronger effect = lower value,0.89 (inactive)
same,fold change,[10]; [30],1.39
same,cell count,[10]; [31],10300
same,cell count,[10]; [32],11500
CCNC1(c2cccs2)CCCCC1=O (stereo not drawn),survival,[25],13.6 (inactive)
same,parasite load remaining,[8],136% (inactive)
same,viability,[8],77%
same,red/green cell ratio (normalised),[9],0.77 (inactive)
same,normalised cell number,[9]; [28],1.37
same,normalised cell number,[9]; [29],1.05
same,fold change,[10]; stronger effect = lower value,0.914 (inactive)
same,fold change,[10]; [30],0.59
same,cell count,[10]; [31],8750
same,cell count,[10]; [32],9570
same,remaining NAD,[26],10 nM (inactive)
Cn1cc(C(=O)C(=O)N[C@H]2CN3CCC2CC3)c2ccccc21,remaining activity,[14],92.5% (inactive)
same,fold change,[10]; [33],0.891 (inactive)
same,fold change,[10]; [30],1.06
same,cell count,[10]; [31],8410
same,cell count,[10]; [32],9440
same,z-score,[17],0.935 (inactive)
CCCN(CCC)C1CCc2cccc(O)c2C1 (stereo not drawn),period change,[11],-0.07 h (inactive)
same,inhibition,[12],2% (inactive)
same,fluorescence ratio (interference),[13],1 (inactive)
same,remaining activity,[14],106% (inactive)
same,fold change,[10]; stronger effect = lower value,0.975 (inactive) and 0.957 (inactive)
same,fold change,[10]; [30],0.862 and 0.742
same,cell count,[10]; [31],10400 and 8490
same,cell count,[10]; [32],10700 and 8870
same,outcome,[16],inactive
same,z-score,[17],0.025 (inactive) and -0.42 (inactive)
CC(C)(c1ccc(OCC2CO2)cc1)c1ccc(OCC2CO2)cc1 (stereo not drawn),remaining activity,[14],110% (inactive)
same,fold change,[10]; stronger effect = lower value,0.903 (inactive) and 0.927 (inactive) and 0.945 (inactive)
same,fold change,[10]; [30],1.23 and 0.827 and 0.981
same,cell count,[10]; [31],5020 and 5510 and 8910
same,cell count,[10]; [32],5560 and 5950 and 9430
same,fold fluorescence,[27],8.02 [at 146.9 µM] (inactive)
same,z-score,[17],-0.925 (inactive)
N[C@@H](Cn1oc(=O)[nH]c1=O)C(=O)O,inhibition,[12],-2% (inactive)
same,fluorescence ratio (interference),[13],1 (inactive)
same,remaining activity,[14],106% (inactive)
same,remaining activity,[15],109% (inactive)
same,fold change,[10]; [33],0.917 (inactive)
same,fold change,[10]; [30],0.755
same,cell count,[10]; [31],8070
same,cell count,[10]; [32],8800
same,outcome,[16],inactive
same,z-score,[17],-0.215 (inactive)
N#Cc1ccc(N2CCN(C(=O)COc3ccc4[nH]cc(CCN)c4c3)CC2)cc1,remaining activity,[14],112% (inactive)
same,fold change,[10]; [33],0.857 (inactive)
same,fold change,[10]; [30],1.69
same,cell count,[10]; [31],8510
same,cell count,[10]; [32],9930
same,outcome,[16],inactive
same,z-score,[17],0.16 (inactive)
C=CCN1CC[C@]23c4c5ccc(O)c4O[C@H]2/C(=N/NC(=O)c2ccccc2)CC[C@@]3(O)[C@H]1C5,period change,[11],0.215 h (inactive)
same,remaining activity,[14],115% (inactive)
same,remaining activity,[15],116% (inactive)
same,fold change,[10]; stronger effect = lower value,0.994 (inactive)
same,fold change,[10]; [30],0.667
same,cell count,[10]; [31],9120
same,cell count,[10]; [32],9170
same,z-score,[17],-0.33 (inactive)
C[N+]1(C)CCC(OC(=O)C(c2ccccc2)c2ccccc2)CC1,period change,[11],0.03 h (inactive)
same,inhibition,[12],-2% (inactive)
same,fluorescence ratio (interference),[13],1.1 (inactive)
same,remaining activity,[14],93.9% (inactive)
same,remaining activity,[15],107% (inactive)
same,fold change,[10]; stronger effect = lower value,0.984 (inactive) and 0.955 (inactive)
same,fold change,[10]; [30],1.12 and 0.994
same,cell count,[10]; [31],9760 and 8710
same,cell count,[10]; [32],9910 and 9120
same,z-score,[17],0.275 (inactive) and 1.67 (inactive)
